Data on 51 compounds can be found in ChEMBL document CHEMBL3988442, “University of Dundee, Small-Polar-MMV Screening Library” (2021).

The whole screen tested about 48,000 compounds, of which about 13,000 (27%) showed an effect of 50% or more. Some of the results follow.

This assay deals with Wolbachia pipientis. As to the kind of experiment: Anti-Wolbachia Cell-Based Screen. The assay is classed as functional. On the set-up: scale not given: in the data most compounds retested in dose-response had high values. The settings on record: 5 µM.
As for `c1cncc(NCCNC2CCSCC2)c1`, the “Percent Effect” value was determined as -10.95%.

For the compound `CN(C)c1ccc(CN(CCCn2ccnc2)Cc2c[nH]cn2)cc1.O=C(O)CC(O)(CC(=O)O)C(=O)O`, the “Percent Effect” value is reported as -12.92%.

Turning to `CC(=O)Nc1ccc(CN2CCOC2=O)cc1`, the “Percent Effect” value is given as -1.092%.

As to `CC(NC(=O)N(C)Cc1cnn(C)c1)c1nncn1C` (stereo unspecified), the “Percent Effect” value turned out to be -30.3%.

In the case of `O=C(NCc1cccnc1)N1CCSCC1CCO` (stereo unspecified), the “Percent Effect” value is -15.06%.

For the compound `Cc1ccc(NC2CCN(C(=O)CC3CCCO3)CC2)nn1` (stereo unspecified), the “Percent Effect” value is listed as 6.763%.

Regarding `CC(C)c1nnc(CN2CCCC2Cn2cncn2)o1` (stereo unspecified), the “Percent Effect” value is reported as 2.76%.

Take `CC(C)C(NC(=O)NCCNc1cnccn1)c1cccs1` (stereo unspecified): the “Percent Effect” value stood at 101.3%.

Take `Cc1ccc(C(=O)N2CCN3C[C@H](Oc4cncnc4)C[C@H]3C2)cn1`: the “Percent Effect” value is reported as -3.915%.

Take `Cc1ccccc1C(=O)Nc1ccc([C@H]2OCC(=O)N(C)[C@@H]2CO)cc1`: the “Percent Effect” value was -10.53%.

Turning to `CN(C)S(=O)(=O)N1CCC(Oc2cnccn2)CC1`, the “Percent Effect” value is 2.095%.

As to `CC(C)(NC(=O)C1CCN(C2CCCCC2)CC1)c1nnc(N)s1`, the “Percent Effect” value is 3.743%.

Consider `CCn1c(CN(C)CC(F)(F)F)nc2c(F)cccc21`, for which the “Percent Effect” value was -13.63%.

`CC(O)CN(C)C(=O)CCNC(=O)OC(C)(C)C` (stereo unspecified): the “Percent Effect” value turned out to be 96.59%.

For the compound `CC(C)Nc1nc(O)cc(C2CC(=O)N(C3CCCCC3)C2)n1` (stereo unspecified), the “Percent Effect” value is reported as 137.6%.

For the compound `CC(=O)N(C)Cc1ccccc1NCc1c(C)cccc1C`, the “Percent Effect” value was -18.14%.

On to `COCC(NC(=O)c1cnn(C)c1)c1cccc(C(F)(F)F)c1` (stereo unspecified), for which the “Percent Effect” value is -8.704%.

For `CCc1ccc2c(c1)C(CCNC(=O)CCc1ccsc1)C(=O)N2` (stereo unspecified), the “Percent Effect” value is 24.64%.

In the case of `Cc1ccsc1CN1C[C@@H]2COC[C@]2(CNC(=O)c2ccco2)C1.O=C(O)C(F)(F)F`, the “Percent Effect” value was -18.71%.

Regarding `Cc1ccc(C(=O)N2Cc3ccccc3C2)cc1N1CCNC1=O`, the “Percent Effect” value amounted to -8.111%.

As to `COCC(=O)N1CCC2(C1)c1ccccc1S(=O)(=O)N2CC1CC1` (stereo unspecified), the “Percent Effect” value turned out to be 95.12%.

Regarding `Cc1ccc2c(ccn2CC(=O)NC[C@@H]2CCCN3CCCC[C@H]23)c1`, the “Percent Effect” value is recorded as 4.302%.

Consider `Cc1n[nH]c(C2CN(CC(=O)NCc3ccco3)CCO2)n1` (stereo unspecified), for which the “Percent Effect” value is recorded as 14.88%.

Take `COc1ccccc1CC(=O)NS(=O)(=O)c1cncc(Br)c1`: the “Percent Effect” value is given as 1.416%.

As for `O=C(N1CCC(Oc2ccncc2)C1)C1(c2cccc(F)c2)CC1` (stereo unspecified), the “Percent Effect” value is -3.42%.

Consider `Cc1cc(CN(C)CCC(O)c2ccccc2)no1` (stereo unspecified), for which the “Percent Effect” value is on record as 107.6%.

As to `Cc1nnsc1CN(C)C(=O)CCn1cnc2ccccc21`, the “Percent Effect” value is given as -11.62%.

With `O=C1N[C@H]2OCCC[C@H]2[C@H](c2ccccc2C(=O)O)N1`, the “Percent Effect” value is 55.53%.

On to `CC(C)n1nc2c(cc1=O)CN(Cc1nnc(C3CC3)o1)CC2`, for which the “Percent Effect” value was determined as 15.52%.

As to `Cc1nccc(N2CCCC2CCNS(C)(=O)=O)n1` (stereo unspecified), the “Percent Effect” value was 105.7%.

On to `Cc1cnn(CC2CCCCN2Cc2noc(C3CC3)n2)c1` (stereo unspecified), for which the “Percent Effect” value was 11.5%.

As for `CCn1cc(N2Cc3nc(N4CCOCC4)ncc3C2=O)cn1`, the “Percent Effect” value came to 28.99%.

Turning to `O=C(Cc1cccc(F)c1)NCCNCc1ccco1`, the “Percent Effect” value is reported as -5.047%.

Consider `CC(C)Oc1cccc(CC(=O)N(CC(N)=O)C2CCCC2)c1`, for which the “Percent Effect” value is reported as -6.842%.

For the compound `COc1ccc(-c2n[nH]c(C)c2CC(=O)NCC2CCCO2)cc1` (stereo unspecified), the “Percent Effect” value is given as 140.4%.

Consider `CCCNC(=O)N1CCN(Cc2cc(C)no2)CC1`, for which the “Percent Effect” value is on record as 1.77%.

Consider `CCN(CCNC(=O)c1cccc(C)c1C)C1CC1`, for which the “Percent Effect” value is 95.34%.

For the compound `O=C(c1cccnc1)N1Cc2ccccc2OCC1Cn1ccnc1` (stereo unspecified), the “Percent Effect” value is 99.63%.

For `Cc1cnc(C(=O)N2CCCCC2c2[nH]ncc2S(C)(=O)=O)cn1` (stereo unspecified), the “Percent Effect” value is -8.056%.

Take `COc1ccc(Oc2ncccc2F)cc1CN1CCCC1`: the “Percent Effect” value is reported as -25.38%.

Consider `CC(CNC(=O)N1CCSCC1)Cc1cccs1` (stereo unspecified), for which the “Percent Effect” value was 19.49%.

As for `O=C(c1ccccc1)N1CC[C@H]2C[C@H](c3nnc(C4CC4)o3)O[C@@H]2C1`, the “Percent Effect” value stood at 87.37%.

As to `CCS(=O)(=O)CC(=O)N1CCCC(c2noc(C(C)C)n2)C1` (stereo unspecified), the “Percent Effect” value is on record as -6.108%.

For the compound `Cc1nnc(NC(=O)N2CCN(Cc3ccc(F)cc3)C(=O)C2)s1`, the “Percent Effect” value is reported as -5.387%.

On to `CC1CCCN(C(=O)c2csc(S(N)(=O)=O)c2)CC1` (stereo unspecified), for which the “Percent Effect” value was -10.27%.

Take `O=C(NCc1cccnc1)[C@@H]1C[C@H]2[C@H](CCN2c2ncccn2)O1.O=C(O)C(F)(F)F.O=C(O)C(F)(F)F`: the “Percent Effect” value was -20.81%.

Regarding `CNC1CCN(C2CCN(c3ccc(-c4ccco4)cc3)CC2)CC1`, the “Percent Effect” value is -8.193%.

Regarding `CC1CN(C(=O)Nc2cc(C(F)(F)F)c[nH]c2=O)CCO1` (stereo unspecified), the “Percent Effect” value is 83.43%.

Take `CC(=O)c1ccc(N2CCCC(CO)(Cc3ccccc3C)C2)nc1` (stereo unspecified): the “Percent Effect” value is recorded as -1.793%.

For the compound `COCCOC(=O)N1CCN2C[C@@H](CO)[C@H](c3ccccc3)[C@H]2C1`, the “Percent Effect” value amounted to 99.06%.

Turning to `CCc1ncc(CN2C[C@@H]3C[C@@H](O)CN3C[C@@H]2Cc2ccccc2)cn1`, the “Percent Effect” value is given as 90.44%.
